Among the data in PubChem BioAssay (NCI) are growth values, retold here.

Some test systems named below: NCI-H23 lung; NCI-H226 lung; NCI-H322M lung; HOP-62 NSCLC; NCI-H460 lung; NCI-H522 lung; A549/ATCC NSCLC; 786-0 renal; COLO 205 colon; DU-145 prostate.
Common to all, as to assay: NCI-60 one-dose screen, 48 h (100 = growth as untreated, 0 = no growth, -100 = all killed)
Details in all cases: 10 µM unless noted

About 83,000 compounds went through this panel and 20% of them were active in at least one assay; those are over-represented in the sample as a whole.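 Step 1: grow cells in 96-well plates. Step 2: add test compound at a single concentration. Step 3: incubate 48 h. Step 4: record percent growth.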 Values without a mark were called inactive. The source made the active and inactive calls. How the source made its calls: active means growth percent below 10; inactive means the rest.

For `OC(CCC(O)(c1ccccc1)c1ccccc1)(c1ccccc1)c1ccccc1`, the growth in the assay on NCI-H23 lung is 80%; in the assay with NCI-H226 lung, 86.6%; in the assay with NCI-H322M lung, 102%; in the assay with HOP-62 NSCLC, 114%; with NCI-H460 lung, 19.9%; in the assay with NCI-H522 lung, 89.8%. Further, the results for the growth with A549/ATCC NSCLC, with 786-0 renal and in the assay on COLO 205 colon were 68.7%, 105% and 103%, respectively.
Turning to `COc1ccc2c(c1)nc(N)c1c3cc(C)c(C)cc3cn21`, the growth in the assay with NCI-H23 lung was 80.4%; in the assay on NCI-H226 lung, 86.8%; with NCI-H322M lung it was 94%; with HOP-62 NSCLC it was 84.7%; in the assay with NCI-H460 lung, 48.4%; with NCI-H522 lung it was 19.6%. Moreover, the growth with A549/ATCC NSCLC is 79.4%; with 786-0 renal, 91.2%.
As for `Cc1cc(C(=O)O)c(C)cc1C(=O)O`, the growth in the assay on NCI-H23 lung is 107%; in the assay on NCI-H226 lung, 101%; in the assay on NCI-H322M lung, 76.8%; in the assay on HOP-62 NSCLC it was 93.5%; in the assay on NCI-H460 lung, 119%; in the assay on NCI-H522 lung it was 96.5%. The growth is 103% in the assay with A549/ATCC NSCLC, 101% with 786-0 renal, 120% in the assay on COLO 205 colon and 120% with DU-145 prostate.
Consider `COc1ccc2c(c1)nc(N)c1c3cc(OC)c(OC)cc3cn21`, for which the growth in the assay with NCI-H23 lung is 56.1%; in the assay on NCI-H226 lung, 78.2%; with NCI-H322M lung, 84.6%; with HOP-62 NSCLC, 76.9%; in the assay on NCI-H460 lung it was 20.5%; in the assay with NCI-H522 lung, -8.03% (active). The growth in the assay with A549/ATCC NSCLC was 43.8%; in the assay with 786-0 renal, 43.1%.
As for `Fc1ccc(-c2nc(Nc3ccc(-c4nc5ccccc5[nH]4)cc3)nc(N3CCOCC3)n2)cc1`, the growth in the assay on NCI-H23 lung is -83.4% (active); with NCI-H226 lung it was -64.5% (active); with NCI-H322M lung, -92.8% (active); in the assay on HOP-62 NSCLC, -73.9% (active); in the assay on NCI-H460 lung, -80.3% (active); with NCI-H522 lung, -73.9% (active). The growth was -75.2% (active) in the assay on A549/ATCC NSCLC, -94.5% (active) with 786-0 renal, -68.4% (active) in the assay with COLO 205 colon and -94% (active) with DU-145 prostate.
Consider `COc1ccc(-n2nc3c(c2-c2ccc(OC)c(OC)c2)-c2oncc2CC3)cc1`, for which the growth is 93.3% in the assay on NCI-H23 lung; 106% in the assay with NCI-H226 lung; 97.7% in the assay with NCI-H322M lung; 94.1% in the assay with HOP-62 NSCLC; 90.3% in the assay with NCI-H460 lung; 18.1% in the assay on NCI-H522 lung. Moreover, the growth is 82.5% in the assay with A549/ATCC NSCLC and 78% in the assay on 786-0 renal.
Consider `CCOc1nc(-c2ccccc2)cc2c(O)c(C(=O)n3nc(C)cc3C)[nH]c(=O)c12`, for which the growth in the assay on NCI-H23 lung was 97.6%; in the assay on NCI-H226 lung it was 91.8%; in the assay with NCI-H322M lung it was 103%; in the assay with HOP-62 NSCLC it was 105%; in the assay with NCI-H460 lung, 107%; in the assay on NCI-H522 lung it was 104%. The growth in the assay with A549/ATCC NSCLC was 102%; in the assay with 786-0 renal, 100%; with COLO 205 colon, 108%; in the assay on DU-145 prostate, 111%.
With `OC(Cc1cccnc1)c1ccccc1` (stereo not given), the growth with NCI-H23 lung was 103%; in the assay on NCI-H226 lung, 107%; in the assay with NCI-H322M lung it was 95.9%; with HOP-62 NSCLC, 105%; in the assay on NCI-H460 lung it was 98%; in the assay with NCI-H522 lung, 101%. The growth with A549/ATCC NSCLC is 94.8%; in the assay with 786-0 renal, 108%; in the assay with COLO 205 colon, 114%.
As to `CN1COc2ccc3ccccc3c2C1`, the growth is 88.8% with NCI-H23 lung; 93.7% in the assay with NCI-H226 lung; 91.4% in the assay on NCI-H322M lung; 80.1% in the assay on HOP-62 NSCLC; 107% in the assay on NCI-H460 lung; 90.3% with NCI-H522 lung. Further, the growth in the assay with A549/ATCC NSCLC was 97.4%; with 786-0 renal, 91%; with COLO 205 colon, 133%; in the assay on DU-145 prostate, 107%.
For the compound `Cn1cc(-c2csc(-c3cn(C)c4ncccc34)n2)c2cccnc21`, the growth in the assay on NCI-H23 lung is 92.1%; in the assay with NCI-H226 lung, 107%; in the assay on NCI-H322M lung, 106%; in the assay with HOP-62 NSCLC, 123%; in the assay on NCI-H460 lung, 98.4%; in the assay with NCI-H522 lung, 87.1%. Further, the growth in the assay on A549/ATCC NSCLC was 89.7%; in the assay on 786-0 renal it was 83.1%.
With `COc1ccc2c3c(c(OCCCN(C)C)nc2c1)-c1ccc(Cl)cc1C3=O`, the growth in the assay on NCI-H23 lung was -2.72% (active); with NCI-H226 lung it was 32.1%; with NCI-H322M lung it was 3.92% (active); with HOP-62 NSCLC, 10% (active); in the assay on NCI-H460 lung, -81.2% (active); in the assay with NCI-H522 lung, -64.3% (active). Further, the growth was -64.1% (active) in the assay with A549/ATCC NSCLC, -40.3% (active) with 786-0 renal, -45.2% (active) with COLO 205 colon and 15.3% in the assay on DU-145 prostate.
Turning to `CCOc1cc(-c2ccc[nH]2)[nH]c1/C=C1\N=C(C)C(C(=O)OC)=C1C`, the growth in the assay on NCI-H23 lung is -59.4% (active); in the assay with NCI-H226 lung it was -61.9% (active); in the assay on NCI-H322M lung, -61.8% (active); in the assay with HOP-62 NSCLC it was -58% (active); in the assay on NCI-H460 lung it was -79.4% (active); in the assay with NCI-H522 lung, -50.1% (active). The growth is -47.1% (active) in the assay on A549/ATCC NSCLC, -50.2% (active) in the assay on 786-0 renal, -78.6% (active) in the assay with COLO 205 colon and -65.5% (active) in the assay on DU-145 prostate.
Turning to `Cn1cc(-c2nc(-c3c[nH]c4ncc(F)cc34)cs2)c2cccnc21`, the growth with NCI-H23 lung was 92.1%; with NCI-H226 lung it was 98.8%; in the assay with NCI-H322M lung, 107%; with HOP-62 NSCLC, 108%; in the assay on NCI-H460 lung, 96.3%; with NCI-H522 lung, 140%. For the same compound, the growth is 107% in the assay on A549/ATCC NSCLC and 94.4% in the assay with 786-0 renal.
Consider `S=C(c1ccccc1)N1CCN(c2cccc(Cl)c2)CC1`, for which the growth is 101% in the assay on NCI-H23 lung; 99.3% in the assay on NCI-H226 lung; 104% with NCI-H322M lung; 102% in the assay with HOP-62 NSCLC; 111% in the assay with NCI-H460 lung; 87.5% in the assay with NCI-H522 lung. The growth with A549/ATCC NSCLC was 87.8%; in the assay on 786-0 renal, 107%; in the assay on COLO 205 colon it was 100%.
Turning to `Cn1cc(-c2nc(-c3c[nH]c4ncccc34)cs2)c2cccnc21`, the growth is 63.1% in the assay with NCI-H23 lung; 70% in the assay with NCI-H226 lung; 64.3% in the assay with NCI-H322M lung; 68.2% in the assay with HOP-62 NSCLC; 46.6% with NCI-H460 lung; 46.5% in the assay with NCI-H522 lung. For the same compound, the growth with A549/ATCC NSCLC was 69.6%; in the assay with 786-0 renal, 60.6%.
